PubChem BioAssay (NCATS)
Where “and” joins values, the source holds several entries; their conditions need not be identical. Equal entries are not always repeated. Inconclusive results are not listed. Where a call stands in place of a potency, no number is given. Values without a mark were called inactive. Calls of active or inactive are those of the source. Unless noted, calls follow the shape of the dose curve; as a rule, active = well fitted curve in the direction sought with a large enough effect; inconclusive = small, poorly fitted or top-dose-only effect, or another doubt; inactive = no such curve, though single readings can be large; an effect the other way counts as inactive or inconclusive. Non-standard residues stand in square brackets, D forms with d. Residues, ends and D or L forms follow the SMILES beside them. *: point of attachment. Sta = CC(C)C[C@H](N)[C@@H](O)CC(=O)O; Isovaleryl = CC(C)CC(=O)*

Key:
[1] = molecular target: Calcium and integrin-binding protein 1 (Homo sapiens) (UniProt Q99828); experiment: Primary qHTS for Identification of Calcium Integrin Binding Protein 1 (CIB1) Competitor (AID 1508620);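 also: GST tagged CIB1 binding a fluorescein labelled alphaIIb integrin peptide tracer; top concentration of the series differs between compounds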
Procedure, shortened: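 Fluorescence polarization competition: CIB1-GST (1 uM final) preincubated with compound 15 min at room temperature, then FITC-labeled alphaIIb peptide (100 nM final) added for another 15 min. Polarization read at Ex 480/Em 540.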

[2] = Primary qHTS for small molecule stabilizers of the endoplasmic reticulum resident proteome: Secreted ER Calcium Modulated Protein (SERCaMP) assay (AID 1508630)
Procedure, shortened: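 GLuc-SERCaMP-expressing SH-SY5Y cells, pretreated 16 h with compound, are challenged with thapsigargin to empty ER calcium stores; after 4 h, coelenterazine is added directly to the medium and luminescence is imaged.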

[3] = A High-Content qHTS Against Drug Library for the Identification of Small Molecules that Inhibit DYT1 Early Onset Primary Dystonia-Associated Cell Pathology (AID 1645839; calls by dose curve; also: series mostly up to about 46 µM)
Procedure, shortened: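 Readout: %pathology, the punctate EGFP-TorsinA distribution from imaging, as the primary channel and cell count as the toxicity counterscreen. HEK293 Flp-In cells expressing delE TorsinA were induced with tetracycline and treated with compound for 48 h.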

[4] = Counterscreen qHTS for small molecule stabilizers of the endoplasmic reticulum resident proteome: GLuc-NoTag assay (AID 1508627);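 also: SH-SY5Y cells given compound then 100 nM thapsigargin to empty ER calcium; series mostly up to about 76 µM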
Procedure, shortened: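 SH-SY5Y cells stably expressing constitutively secreted GLuc (no SERCaMP tag) were pre-incubated 5 h, treated with compound for 19 h, then 100 nM thapsigargin for 4 h at 37C; medium GLuc read by coelenterazine luminescence.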

[5] = Confirmatory qHTS for small molecule stabilizers of the endoplasmic reticulum resident proteome: Secreted ER Calcium Modulated Protein (SERCaMP) assay (AID 1508628);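 also: SH-SY5Y cells given compound 16 h then thapsigargin 100 nM for 4 h; series mostly up to about 76 µM; nearly all actives have a fitted effect of over 40% in size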
Procedure, shortened: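 We seeded SH-SY5Y-GLuc-SERCaMP cells, added compounds (three concentrations in the primary run, eleven up to 76.6 uM in confirmation), incubated 16 h, depleted ER calcium with thapsigargin, and read luciferase 4 h later.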

[6] = Cell Viability qHTS for small molecule stabilizers of the endoplasmic reticulum resident proteome (AID 1508629); conditions: cell viability counter-screen, 100 nM thapsigargin for final 4 h;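 also: human SH-SY5Y neuroblastoma cells carrying the GLuc-SERCaMP reporter; compound exposure about 46 h in total before the viability read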
[7] = molecular target: Cytochrome P450 2D6 (Homo sapiens) (UniProt P10635); experiment: Cytochrome P450 family 2 subfamily D member 6 (CYP2D6) small molecule antagonists: luciferase biochemical (cell-free) qHTS assay (AID 1645840; active = well fitted curve in the direction sought with a large enough effect in the repeat runs; an effect the other way counts as inactive or inconclusive; also: nearly all actives have a fitted effect of over 55% in size; also: potency is read from the fitted curve at half-maximal effect)
Procedure, shortened: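 P450-Glo luminescent screen: recombinant CYP2D6 enzyme–proluciferin substrate mix preincubated with compound 10 min at room temperature, then NADPH regeneration added for 1 h at room temperature. Detection reagent added for 20 min; luciferin light read as relative luminescence units.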

[8] = molecular target: Cytochrome P450 2C9 (Homo sapiens) (UniProt P11712); experiment: Cytochrome P450 family 2 subfamily C member 9 (CYP2C9) small molecule antagonists: luciferase biochemical (cell-free) qHTS assay (AID 1645842; active = well fitted curve in the direction sought with a large enough effect in the repeat runs; an effect the other way counts as inactive or inconclusive; also: nearly all actives have a fitted effect of over 55% in size; also: potency is read from the fitted curve at half-maximal effect)
Procedure, shortened: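 Luminescence, after 20 min with luciferin detection reagent, reflected CYP2C9 turnover during a 1 h NADPH-driven reaction at 37C. Enzyme-substrate mix contained 0.4% bovine serum albumin and was preincubated with compound 10 min at room temperature.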

Papain (Carica papaya) = Papain (Carica papaya) (UniProt P00784); experiment: Primary qHTS assay for inhibitors of the protease papain (AID 1645873);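 also: papain turnover of Z-FR-AMC read as the AMC fluorescence gain over 10 min; series mostly up to about 50 µM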
Papain (Carica papaya), sequence (P00784 whole entry, looked up): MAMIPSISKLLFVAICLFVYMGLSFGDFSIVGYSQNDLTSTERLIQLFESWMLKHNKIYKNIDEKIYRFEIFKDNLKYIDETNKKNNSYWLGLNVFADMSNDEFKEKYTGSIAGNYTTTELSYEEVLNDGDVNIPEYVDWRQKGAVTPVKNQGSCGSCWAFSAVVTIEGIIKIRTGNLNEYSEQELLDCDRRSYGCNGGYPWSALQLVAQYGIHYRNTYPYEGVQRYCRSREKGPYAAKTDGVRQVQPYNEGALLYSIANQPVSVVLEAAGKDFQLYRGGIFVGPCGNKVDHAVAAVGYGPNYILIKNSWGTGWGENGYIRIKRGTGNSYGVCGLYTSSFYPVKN

Cytochrome P450 2D6 (Homo sapiens), sequence (P10635 whole entry, looked up): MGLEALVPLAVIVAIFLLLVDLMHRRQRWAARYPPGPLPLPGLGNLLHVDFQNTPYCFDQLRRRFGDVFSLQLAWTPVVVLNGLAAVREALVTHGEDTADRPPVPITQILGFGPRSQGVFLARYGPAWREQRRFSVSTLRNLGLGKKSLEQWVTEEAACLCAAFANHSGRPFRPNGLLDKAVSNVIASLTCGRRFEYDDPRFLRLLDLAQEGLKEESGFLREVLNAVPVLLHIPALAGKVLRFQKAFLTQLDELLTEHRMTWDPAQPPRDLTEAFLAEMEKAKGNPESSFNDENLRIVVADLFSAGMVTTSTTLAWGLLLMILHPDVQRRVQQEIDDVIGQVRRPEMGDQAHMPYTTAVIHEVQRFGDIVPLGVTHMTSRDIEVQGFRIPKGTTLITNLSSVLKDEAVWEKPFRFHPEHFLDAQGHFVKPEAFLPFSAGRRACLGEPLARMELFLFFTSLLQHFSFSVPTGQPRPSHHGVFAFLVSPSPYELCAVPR
Calcium and integrin-binding protein 1 (Homo sapiens), sequence (Q99828 whole entry, looked up): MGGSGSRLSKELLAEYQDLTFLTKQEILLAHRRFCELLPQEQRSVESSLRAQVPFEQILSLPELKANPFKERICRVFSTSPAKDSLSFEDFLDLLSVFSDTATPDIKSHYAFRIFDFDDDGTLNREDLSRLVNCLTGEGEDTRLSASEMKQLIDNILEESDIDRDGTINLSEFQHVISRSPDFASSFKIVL
Cytochrome P450 2C9 (Homo sapiens), sequence (P11712 whole entry, looked up): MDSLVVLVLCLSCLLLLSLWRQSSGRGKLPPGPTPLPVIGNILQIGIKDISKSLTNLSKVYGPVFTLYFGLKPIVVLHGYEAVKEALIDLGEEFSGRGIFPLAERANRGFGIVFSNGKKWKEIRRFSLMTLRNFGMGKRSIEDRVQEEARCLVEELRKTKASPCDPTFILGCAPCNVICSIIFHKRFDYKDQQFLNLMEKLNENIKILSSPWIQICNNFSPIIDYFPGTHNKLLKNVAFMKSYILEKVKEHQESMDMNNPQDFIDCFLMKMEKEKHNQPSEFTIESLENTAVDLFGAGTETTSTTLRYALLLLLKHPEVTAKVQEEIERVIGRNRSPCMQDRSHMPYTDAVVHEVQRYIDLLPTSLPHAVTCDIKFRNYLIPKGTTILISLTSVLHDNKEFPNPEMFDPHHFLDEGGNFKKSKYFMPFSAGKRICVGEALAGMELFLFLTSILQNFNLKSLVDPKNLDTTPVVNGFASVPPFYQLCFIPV

CC(C)c1nc(CN(C)C(=O)N[C@H](C(=O)N[C@@H](Cc2ccccc2)C[C@H](O)[C@H](Cc2ccccc2)NC(=O)OCc2cncs2)C(C)C)cs1
Potency [1]: inactive
Potency [2]: inactive

Clc1ccc(C(Cn2ccnc2)OCc2c(Cl)cccc2Cl)c(Cl)c1 (stereo unspecified)
Potency [1]: inactive
Potency [2]: inactive

Nc1cccc2c1CN(C1CCC(=O)NC1=O)C2=O (stereo unspecified)
Potency [1]: inactive
Potency [2]: inactive
Potency [3]: inactive

CCOC(=O)C1=C[C@@H](OC(CC)CC)[C@H](NC(C)=O)[C@@H](N)C1
Potency [1]: inactive
Potency [2]: inactive

O=P(O)(O)C(O)(Cn1ccnc1)P(=O)(O)O
Potency [1]: inactive
Potency [2]: inactive

O=c1cc(N2CCOCC2)oc2c(-c3ccccc3)cccc12
Potency [1]: inactive
Potency [4]: inactive
Potency [5]: inactive
max response [6]: -28.5%
Potency [2]: inactive

C[C@H](Cn1cnc2c(N)ncnc21)OCP(=O)(O)O
Potency [1]: inactive
Potency [2]: inactive

CCCCCCCCCCCCCCCCCCCCCCO
Potency [1]: inactive
Potency [2]: inactive

CCN(CC)CCOc1ccc(Nc2ncc3cc(-c4c(Cl)cccc4Cl)c(=O)n(C)c3n2)cc1
Potency [1]: inactive
Potency [2]: inactive

Cc1cccc(CN2CCN(C(c3ccccc3)c3ccc(Cl)cc3)CC2)c1 (stereo unspecified)
Potency [1]: inactive
Potency [2]: inactive
Potency [7]: 2.45 µM (active)
Potency [8]: 11 µM (active)

CCC1=C(C)CN(C(=O)NCCc2ccc(S(=O)(=O)NC(=O)NC3CCC(C)CC3)cc2)C1=O (stereo unspecified)
Potency [1]: inactive
Potency [2]: inactive
Potency [7]: inactive

CC1=C(C)C(=O)C(C(CCCCCC(=O)O)c2ccccc2)=C(C)C1=O (stereo unspecified)
Potency [1]: inactive
Potency [2]: inactive
Potency [7]: 11 µM (active)
Potency [8]: 17.4 µM (active)

c1ccc2[nH]c(-c3cscn3)nc2c1
Potency [1]: inactive
Potency [2]: inactive
Potency [3]: inactive
Potency [8]: inactive

O=C(c1ccccc1)c1ccc2n1CCC2C(=O)O (stereo unspecified)
Potency [1]: inactive
Potency [2]: inactive
Potency [3]: inactive
Potency [8]: inactive
Potency (Papain (Carica papaya)): inactive

COC1=C(OC)C(=O)C(CCCCCCCCCCO)=C(C)C1=O
Potency [1]: inactive
Potency [2]: inactive
Potency [7]: 3.89 µM (active)
Potency [8]: 7.76 µM (active)

COc1cc2nc(N3CCN(C(=O)C4CCCO4)CC3)nc(N)c2cc1OC (stereo unspecified)
Potency [1]: inactive
Potency [2]: inactive
Potency [3]: inactive
Potency [8]: inactive

Cn1c(NCCN(CCO)CCCc2ccc([N+](=O)[O-])cc2)cc(=O)n(C)c1=O
Potency [1]: inactive
Potency [2]: inactive
Potency [3]: inactive
Potency [8]: inactive

Cc1cc2c(s1)Nc1ccccc1N=C2N1CCN(C)CC1
Potency [1]: inactive
Potency [2]: inactive
Potency [7]: inactive
Potency [8]: inactive

CN(C)[C@@H](CCOc1cccc2ccccc12)c1ccccc1
Potency [1]: inactive
Potency [2]: inactive
Potency [7]: 347 nM (active) and 849 nM (active)
Potency [8]: 15.5 µM (active) and 21.3 µM (active)

CC(C)CC(=O)N[C@H](C(=O)N[C@H](C(=O)N[C@@H](CC(C)C)[C@@H](O)CC(=O)N[C@@H](C)C(=O)N[C@@H](CC(C)C)[C@@H](O)CC(=O)O)C(C)C)C(C)C (Isovaleryl-VV[Sta]A[Sta]-OH)
Potency [1]: inactive
Potency [2]: inactive
Potency [3]: inactive
Potency [7]: inactive
Potency [8]: inactive

Cc1cc(C2CCCCC2)n(O)c(=O)c1
Potency [1]: inactive
Potency [2]: inactive
Potency [7]: inactive
Potency [8]: inactive

Nc1nc(Cl)nc2c1ncn2[C@H]1C[C@H](O)[C@@H](CO)O1
Potency [1]: inactive
Potency [2]: inactive
Potency [7]: inactive

CCN(CC)CCOc1ccc(Cc2ccccc2)cc1
Potency [1]: inactive
Potency [2]: inactive
Potency [7]: 6.17 µM (active)
Potency [8]: inactive

CCCCc1ccc2nc(NC(=O)OC)[nH]c2c1
Potency [1]: inactive
Potency [2]: inactive
Potency [3]: inactive
Potency [8]: inactive

c1cnc2cc3c(cc2n1)C1CNCC3C1
Potency [1]: inactive
Potency [2]: inactive
Potency [3]: inactive
Potency [7]: inactive
Potency [8]: inactive
Potency (Papain (Carica papaya)): inactive

Cc1nc(Nc2ncc(C(=O)Nc3c(C)cccc3Cl)s2)cc(N2CCN(CCO)CC2)n1
Potency [1]: inactive
Potency [2]: inactive
Potency [7]: inactive
Potency [8]: inactive

O=C(NOCC1CC1)c1ccc(F)c(F)c1Nc1ccc(I)cc1Cl
Potency [1]: inactive
Potency [2]: inactive
Potency [7]: inactive
Potency [8]: 0.617 µM (active)

CC(C)C[C@H](NC(=O)[C@H](Cc1ccccc1)NC(=O)c1cnccn1)B(O)O
Potency [1]: inactive
Potency [2]: inactive
Potency [3]: inactive
Potency [7]: inactive
Potency [8]: inactive

CCCCCCCCOc1ccccc1C(=O)Nc1ccc(C(=O)OCC[N+](C)(CC)CC)cc1
Potency [1]: inactive
Potency [2]: inactive
Potency [7]: 17.4 µM (active)
Potency [8]: 1.55 µM (active)

Cc1ccc(C(=O)c2cc(O)c(O)c([N+](=O)[O-])c2)cc1
Potency [1]: inactive
Potency [2]: inactive
Potency [7]: inactive
Potency [8]: 5.49 µM (active)

Cc1c(OCC(F)(F)F)ccnc1CS(=O)c1nc2ccccc2[nH]1 (stereo unspecified)
Potency [1]: inactive
Potency [2]: inactive
Potency [3]: inactive
Potency [7]: 389 nM (active) and 1.07 µM (active)
Potency [8]: 15.5 µM (active) and 13.5 µM (active)

CC1Cc2ccccc2N1NC(=O)c1ccc(Cl)c(S(N)(=O)=O)c1 (stereo unspecified)
Potency [1]: inactive
Potency [2]: inactive
Potency [7]: inactive
Potency [8]: inactive

O=c1c(O)c(-c2ccc(O)cc2O)oc2cc(O)cc(O)c12
Potency [1]: inactive
Potency [2]: inactive
Potency [7]: inactive

COc1cc(C(C)=O)ccc1OCCCN1CCC(c2noc3cc(F)ccc23)CC1
Potency [1]: inactive
Potency [2]: inactive
Potency [7]: 5.49 µM (active)
Potency [8]: inactive

NNc1nncc2ccccc12
Potency [1]: inactive
Potency [2]: inactive
Potency [3]: inactive
Potency [7]: inactive
Potency [8]: inactive
Potency (Papain (Carica papaya)): inactive
